Source: PubChem (National Center for Advancing Translational Sciences (NCATS))
WRN helicase inh – WRN helicase (human) inhibition. AID 651768. Q14191. WRN helicase unwinding, fluorescent forked duplex, kinetic. hit rate 0.46% among 360,000. Potency, µM (series often up to 114 µM), for inactives: top-dose activity change, negative = inhibition, usual class: inhibitors; also: potency is read from the fitted curve at half-maximal effect; % is scaled to controls: 0 for no effect and ±100 for the full control effect; nearly all actives have a fitted effect of over 55% in size
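Primary qHTS, 1536-well format. 20 nM WRN + compound, 15 min RT; start with 100 nM forked fluorophore/quencher duplex, 2 mM ATP (final); kinetic read ex 525/em 598 nm.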
Pol eta inh-1 – blocks human DNA polymerase eta activity; Q9Y253; recombinant Pol eta, fluorescent DNA replication assay; Potency, µM (doses to about 114 µM), inactives show top-dose activity change, negative = inhibition, most hits filed as inhibitors; hit rate 1.2% among 390,000; also: potency is read from the fitted curve at half-maximal effect; % is scaled to controls: 0 for no effect and ±100 for the full control effect
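Fluorescent replication assay: 50 nM final substrate added after a 15 min room-temperature compound preincubation with 10 nM enzyme. Signal taken at 0 min and again at 10 min.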
POLB inh – DNA polymerase beta (human) inhibition; P06746; hit rate 1.3% among 340,000; Pol beta primer extension/strand displacement, fluorescence kinetic; Potency, µM (highest dose often 114 µM), inactives show top-dose activity change, negative = inhibition, hits mostly inhibitors; AID 485314; also: potency is read from the fitted curve at half-maximal effect; % is scaled to controls: 0 for no effect and ±100 for the full control effect
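Human Pol beta at 10 nM; strand-displacement substrate 50 nM final. Compound exposure 15 min at room temperature before start, reaction 10 min at room temperature.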
Pol kappa inh-1 – blocks human DNA polymerase kappa activity | Q9UBT6 | purified Pol kappa, fluorescent DNA synthesis assay, 10 min | Potency, µM (series often up to 107 µM), inactives show at the highest dose activity, negative = inhibition, hits mostly inhibitors | hit rate 0.53% among 400,000 | AID 588579; also: potency is read from the fitted curve at half-maximal effect; % is scaled to controls: 0 for no effect and ±100 for the full control effect
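10 nM Pol kappa preincubated 15 min at room temperature with compounds, then reaction started with substrate at 50 nM final. Fluorescence read kinetically at 0 and 10 min; buffer-only wells served as negative control.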
Pol iota inh – inhibitors of human DNA polymerase iota | Q9UNA4 | Pol iota fluorescent replication assay, 10 min | Potency, µM (titrated, usually from 115 µM), for inactives: at the highest dose activity, negative = inhibition, actives largely listed as inhibitors | hit rate 1% among 390,000; also: potency is read from the fitted curve at half-maximal effect
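Fluorescent replication assay read twice, at 0 min and 10 min after adding 50 nM (final) substrate. Enzyme (10 nM) and compounds were first incubated 15 min at room temperature; enzyme-free buffer wells were negative controls.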
FEN1 inhibitor – blocks human flap endonuclease 1 | P39748 | Recombinant FEN1 flap cleavage, fluorescence, 15 min | Potency, µM (doses to about 114 µM), without a hit: top-dose activity change, negative = inhibition, hits mostly inhibitors | hit rate 0.35% among 390,000 | AID 588795; also: potency is read from the fitted curve at half-maximal effect; % is scaled to controls: 0 for no effect and ±100 for the full control effect; nearly all actives have a fitted effect of over 65% in size
Target sequence (P39748 whole entry, looked up): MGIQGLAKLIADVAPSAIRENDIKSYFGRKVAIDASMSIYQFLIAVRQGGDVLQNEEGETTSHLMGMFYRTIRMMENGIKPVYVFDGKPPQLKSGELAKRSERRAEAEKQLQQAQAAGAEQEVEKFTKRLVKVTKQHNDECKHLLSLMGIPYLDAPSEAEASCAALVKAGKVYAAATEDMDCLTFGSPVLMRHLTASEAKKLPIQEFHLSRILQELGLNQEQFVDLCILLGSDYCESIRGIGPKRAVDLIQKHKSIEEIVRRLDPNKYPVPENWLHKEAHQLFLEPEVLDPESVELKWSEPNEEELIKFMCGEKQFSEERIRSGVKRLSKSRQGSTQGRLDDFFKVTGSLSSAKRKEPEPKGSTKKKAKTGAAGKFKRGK
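Recombinant FEN1 (10 nM) was preincubated with pin-transferred compounds for 15 min at room temperature, then flap DNA substrate (50 nM final) was added. Plates were read at 0 and 15 min, and normalized concentration–response data were fitted to a four-parameter Hill equation.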
GALK confirm – galactokinase (human) inhibition, confirmation; shares compounds with Pol eta inh-1; purified GALK, Kinase-Glo ATP depletion luminescence; Potency, µM (top dose mostly 115 µM), without a hit: top-dose activity, negative = inhibition, actives largely listed as inhibitors; hit rate 70% among 150; AID 2015
Target sequence (P51570 whole entry, looked up): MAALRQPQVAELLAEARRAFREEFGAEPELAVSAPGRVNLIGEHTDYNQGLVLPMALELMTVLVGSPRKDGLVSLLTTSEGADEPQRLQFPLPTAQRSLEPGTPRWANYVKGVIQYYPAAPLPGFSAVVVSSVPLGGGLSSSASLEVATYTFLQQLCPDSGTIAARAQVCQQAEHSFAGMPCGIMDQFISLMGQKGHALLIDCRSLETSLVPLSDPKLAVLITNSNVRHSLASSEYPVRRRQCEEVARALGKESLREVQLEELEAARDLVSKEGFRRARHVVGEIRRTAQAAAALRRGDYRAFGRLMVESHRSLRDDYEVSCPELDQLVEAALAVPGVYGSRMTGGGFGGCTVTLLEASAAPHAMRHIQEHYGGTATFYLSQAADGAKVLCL
GALK redox cs – redox cycling activity in phenol red-HRP assay; AID 2035; Potency, µM (highest dose often 115 µM), without a hit: at the top dose activity change, negative = H2O2 signal, usual class: inhibitors; hit rate 40% among 150; shares compounds with Pol eta inh-1; Phenol red-HRP H2O2 redox cycling, absorbance 600 nm
HEK293 viability – HEK-293 cytotoxicity, GALK inhibitor secondary; shares compounds with Pol eta inh-1; HEK-293 viability, ATP luminescence (CellTiter-Glo), 24/48 h; Potency, µM (top dose mostly 46.1 µM), without a hit: at the highest dose activity change, negative = cytotoxicity, most hits filed as inhibitors; hit rate 10% among 170; AID 2547; also: potency is read from the fitted curve at half-maximal effect; % is scaled to controls: 0 for no effect and ±100 for the full control effect
Pol kappa inh-2 – confirmation of human DNA polymerase kappa inhibitors; shares compounds with Pol eta inh-1; purified Pol-kappa, fluorescent strand-displacement substrate; Potency, µM, usual class: inhibitors; hit rate 76% among 920; also: potency is read from the fitted curve at half-maximal effect
Pol eta inh-2 – Pol eta (human) inhibition, cherry-pick confirmation. shares compounds with Pol eta inh-1. Pol eta primer extension, TAMRA/BHQ fluorescence, 10 min. Potency, µM, actives largely listed as inhibitors. hit rate 64% among 2,600; also: potency is read from the fitted curve at half-maximal effect
Active calls of the source: *; ? = inconclusive; nt = not tested or not shown; [ ] = another dose, or the depositor's remark. Hits are enriched below; roughly 2.4% of the tested compounds scored in any of these assays. Calls follow the shape of the dose curve; as a rule, active = well fitted curve in the direction sought with a large enough effect; inconclusive = small, poorly fitted or top-dose-only effect, or another doubt; inactive = no such curve, though single readings can be large; an effect the other way counts as inactive or inconclusive.

SMILES	WRN helicase inh	Pol eta inh-1	POLB inh	Pol kappa inh-1	Pol iota inh	FEN1 inhibitor	Pol eta inh-2	others
CC(=O)c1ccc(NC(=O)Nc2ccc3snnc3c2)cc1	nt	?	?	-24%	89µM*	?	nt	Pol kappa inh-2=?
CS(=O)(=O)Nc1cccc(-c2nc(Nc3ccccc3)c3ccccc3n2)c1	nt	nt	nt	-7%[60.1 µM]	nt	nt	nt
Cc1cccc(NC(=O)CCc2nnc3ccc(NCc4ccco4)nn23)n1	-7%[11.6 µM]	25µM*	?	1%	36%	-1%	76*
Cc1cccc(NC(=O)NNC(=O)COc2ccc3ccccc3c2)c1	12%	-4%	8%	5%	11%	-3%	nt
CC1=NN(c2ccccc2)C(=O)/C1=C/c1c(O)n(-c2ccc(F)c(Cl)c2)[nH]c1=O	?	28µM*	?	?	-28%	?	nt	GALK confirm=30µM*;GALK redox cs=5%;HEK293 viability=12%
O=C(N/C=C/c1ccco1)OCc1ccccc1	-4%[11.6 µM]	?	?	-43%	?	7%	?
CCN(CC)S(=O)(=O)c1ccc2c(c1)N(CC(=O)Nc1ccc(C)cc1C)C(=O)C1CCCN21 (centres undefined)	nt	-4%	41%	15%	-10%	-3%	nt
CN(C)c1ccc(C(CNS(=O)(=O)c2ccc(Br)cc2)N2CCCC2)cc1 (centres undefined)	nt	-6%	12%	0%[60.1 µM]	4%	-11%	nt
COC(=O)c1c(NC(=O)COC(=O)c2ccc(C)s2)sc2c1CCCCC2	7%	-14%	1%	-9%	10%	2%	nt
C=CCn1c(SCc2nc3sc(C(=O)O)c(C)c3c(=O)[nH]2)nnc1-c1ccc(C(C)(C)C)cc1	?	7.1µM*	22µM*	35µM*	?	45µM*	30*	Pol kappa inh-2=12*
COc1ccc(CC(=O)Nc2sc3c(c2C(=O)Nc2ccc(C)cc2)CCCCC3)cc1	nt	?	?	-16%	-21%	8%	?	Pol kappa inh-2=?
O=C(COC(=O)C1CC1)Nc1ncc(Cl)cc1Cl	?	28µM*	nt	-38%	?	-8%	48*
Cc1ccc(NC(=O)CSc2nnc(-c3ccccc3)n2C)cc1	nt	nt	nt	11%	23%	0%	nt
CCC(C)(C)C1CCc2c(sc(NC(=O)c3ccccc3C(=O)O)c2C#N)C1 (centres undefined)	-35%	?	-34%	-33%	26%	-1%	nt	Pol kappa inh-2=?
CN(C)c1cccc(C(=O)OCC(=O)Nc2nccs2)c1	-28%[57.1 µM]	?	23%	-15%	?	3%	?
O=C1Nc2ccccc2SC(c2ccccc2)C1O (centres undefined)	?	2.8µM*	22µM*	79µM*	?	?	?
O=C(c1ccc2c3n(nc2c1)-c1ccccc1CO3)N1CCOCC1	10%	-14%	-14%	12%	26%	-3%	nt
COc1ccc2cc(-c3nc4ccc(C(=O)O)cc4[nH]3)c(=O)oc2c1	nt	45µM*	?	-8%[60.1 µM]	?	-19%	?	Pol kappa inh-2=21*
CCOC(=O)c1cc(-c2ccc(/C=C3/C(=O)NC(=O)C(C#N)=C3C)o2)ccc1Cl	?	28µM*	35µM*	?	?	?	48*
O=C(O)CN1C(=O)/C(=C\c2cccc(OCc3ccccc3)c2)SC1=S	-9%	-17%	-1%	-17%	-28%	-15%	nt
O=C(NCc1ccccc1)c1ccc(OC2CSC2)cc1	4%	-7%	-22%	-14%	-9%	-2%	nt
Cc1ccc(/C=C2/C(=N)N3N=C(CC(=O)N4CCCC4)SC3=NC2=O)cc1	-13%	-5%	8%	-6%	1%	-10%	nt
Cc1ccc(-c2cc(C(=O)N3CC(C)CC(C)C3)c3ccccc3n2)o1 (centres undefined)	50µM*	79µM*	40µM*	?	-16%	-6%	76*
Cc1ccc(C(=O)OCC(=O)c2ccc(CC(=O)N3CCOCC3)s2)cc1C	3%[11.6 µM]	13µM*	nt	79µM*	22µM*	-5%	?
N#CCc1ccc(NC(=O)/C=C/c2ccc([N+](=O)[O-])o2)cc1	?	20µM*	?	?	45µM*	4%	?
SMILES	WRN helicase inh	Pol eta inh-1	POLB inh	Pol kappa inh-1	Pol iota inh	FEN1 inhibitor	Pol eta inh-2	others
COc1cc2nc(N3CCN(C)CC3)nc(NC3CCN(Cc4ccccc4)CC3)c2cc1OC	nt	nt	nt	-17%	-12%	?	nt
Cn1nnc2c(NCc3ccco3)ncnc21	nt	nt	nt	7%	3%	-5%	nt
Nc1ccc2nc(-c3ccccc3)[nH]c2c1	-17%	-3%	5%	-22%	-10%	-22%	nt
O=C(/C=C/c1ccco1)c1ccc(NC(=O)C23CC4CC(CC(C4)C2)C3)cc1	?	10µM*	7.1µM*	?	?	?	?
CNC(=O)C1CC(=O)N(CCc2ccccc2)C(=Nc2ccc(OC)cc2)S1 (centres undefined)	-1%	-11%	1%	-7%	33%	-9%	nt
CCOC(=O)C1=C(C)OC2(O)c3ccccc3C(=O)C12O (centres undefined)	25%	40µM*	-29%	-5%	1.6µM*	7%	nt	GALK confirm=27µM*;GALK redox cs=19µM*;HEK293 viability=9%
CC(C)C(CC(=O)NCc1ccco1)c1ccco1 (centres undefined)	?	18µM*	?	?	?	-5%	?
CCOC(=O)c1ccc2c(c1)[C@@H]1C=CC[C@@H]1[C@H](c1cccc(OC)c1OC)N2	nt	-7%	-12%	-32%	?	-20%	nt
